Screening results: PubChem BioAssay, National Center for Advancing Translational Sciences (NCATS)
TRHR ag = agonists of human TRH receptor. P34981. TRHR cells, calcium flux fluo-8, FDSS agonist mode. activation, % at 2 µM. 360,000 tested, 0.18% active; also: 0% is about no effect
Target sequence (P34981 whole entry, looked up): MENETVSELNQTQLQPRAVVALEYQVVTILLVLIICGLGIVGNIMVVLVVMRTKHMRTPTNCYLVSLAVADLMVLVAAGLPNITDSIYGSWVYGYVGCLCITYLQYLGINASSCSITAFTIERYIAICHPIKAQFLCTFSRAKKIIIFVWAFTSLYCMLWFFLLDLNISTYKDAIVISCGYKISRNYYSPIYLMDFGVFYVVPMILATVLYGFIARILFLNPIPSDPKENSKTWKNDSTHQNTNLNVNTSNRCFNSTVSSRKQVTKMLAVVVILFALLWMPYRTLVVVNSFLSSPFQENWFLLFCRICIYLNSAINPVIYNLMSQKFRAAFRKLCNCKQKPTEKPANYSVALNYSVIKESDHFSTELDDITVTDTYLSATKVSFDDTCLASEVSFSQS
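TRHR-expressing cells loaded with fluo-8 calcium dye; 23 nL library compound pin-transferred, kinetic FDSS fluorescence (Ex 480/Em 530) recorded about 180 s for agonist-induced calcium release, before a 10 nM TRH EC20 addition for potentiator mode.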
TRHR enhancer = allosteric enhancers of human TRH receptor. AID 493056. 360,000 tested, 0.66% active. P34981. TRHR cells, fluo-8 calcium fluorescence, EC20 TRH enhancement. enhancement, % at 2 µM; in the data active = enhancement above about 30%; also: 0% is about no effect
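TRHR-expressing cells loaded with fluo-8 calcium dye were read kinetically (ex 480/em 530) during compound addition, then stimulated with an EC20 of TRH (10 nM final). Enhancement of the Gq-mediated intracellular calcium response was scored.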
D1 ag = human D1 receptor agonism; P21728; HEK293 T-REx D1 cells, calcium flux, agonist mode; activation, % at 2 µM; 360,000 tested, 1% active; also: 0% is about no effect
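Tetracycline-induced HEK293 TREx D1 cells, force-coupled to calcium signalling, were dye-loaded with a no-wash calcium kit. Compound was pin-added after a 10 s baseline. Fluorescence was read kinetically at 1 cycle/s for 180 s, with calcium rises flagged as agonism.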
D1 PAM = human D1 dopamine receptor positive modulation | P21728 | HEK293 TREx D1 cells, calcium flux, dopamine EC20 potentiation | potentiation, % at 10 µM | 360,000 tested, 0.036% active; in the data active = potentiation above about 30%; also: 0% is about no effect
D1 antagonist = human D1 dopamine receptor antagonism | P21728 | AID 504652 | activity change, negative = inhibition, % at 10 µM | HEK293 TREx D1 cells, calcium flux, dopamine EC80; stronger effect = lower value | 360,000 tested, 3.2% active; in the data active = activity change below about -30%; also: % is scaled to controls: 0 for no effect and ±100 for the full control effect
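Allosteric or orthosteric antagonism assessed as attenuation of the calcium response to EC80 dopamine, added 180 s after compound, in induced HEK293 Trex D1 cells loaded with no-wash calcium dye.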
The depositor's hits bear a star; . = no result shown; ! = a repeat was not active. Only some compounds are listed: those with a hit (about 4.6% of all), similar ones and a draw of the others. Rule as the data show it, unless noted: active = activation above about 30%; inactive = the rest.

SMILES | TRHR ag | TRHR enhancer | D1 ag | D1 PAM | D1 antagonist
COc1cc(-c2cc(-c3nnco3)c3ccccc3n2)cc(OC)c1OC | -1 | -1 | 1 | -10 | -96*
COc1ccc(C2CC(=O)N(CC(=O)Nc3cccc(C)c3C)c3ccccc3S2)cc1OC (stereo unspecified) | 0 | -6 | -2 | -2 | 24
O=c1[nH]c(-c2ccccn2)nc2sc(-c3ccccc3)cc12 | 1 | 1 | 7 | 3 | -31*
O=C(CCc1nc2ccccc2s1)OCC(=O)c1ccccc1 | -1 | -8 | 2 | -6 | -1
CCCOc1ccc(C(=O)Nc2ccc(CN3CCOCC3)cc2)cc1 | 1 | -6 | 11 | -3 | -10
CCOC(=O)c1c(C)sc(-c2c(-c3ccccc3)[nH]c3[nH]c(=O)[nH]c(=O)c23)c1O | -1 | 0 | 39* | 0 | -2
CC(C)(C)NC(=O)c1cc(-c2ccccc2)n[nH]1 | -1 | -8 | 4 | -7 | -32*
Cn1c(=O)c2c(nc(N3CCOCC3)n2Cc2ccccc2F)n(C)c1=O | 0 | -1 | 0 | 3 | 7
COc1ccc(NC(=O)C(CC(=O)O)C(C)c2ccccc2)cc1 (stereo unspecified) | 0 | -2 | 7 | 5 | -39*
COc1ccc(CNC(=O)CN(C)S(=O)(=O)c2ccc3nc(C)sc3c2)cc1 | -1 | 6 | 0 | -3 | 4
CCc1ccc(NS(=O)(=O)c2ccc3c(c2)oc(=O)n3C)cc1 | 1 | -8 | 21 | -13 | -34*
COC(=O)CCC(=O)NNC(=O)c1cccc(Br)c1 | 0 | -5 | 2 | -4 | -38*
COc1ccc(-c2csc(NC(=O)CSc3nc(C)nc4sc(C(=O)O)c(C)c34)n2)cc1 | 0 | 4 | -1 | -3 | 9
CC(C)CC(C(=O)NCc1ccc(F)cc1)N1Cc2ccccc2C1=O (stereo unspecified) | 0 | 5 | -2 | -3 | 1
COc1ccc(N2CCN(C(=O)CC(C)S(=O)(=O)c3ccc4c(c3)NC(=O)CO4)CC2)cc1 (stereo unspecified) | 1 | 1 | 5 | -3 | -32*
COC(=O)c1ccc(CSc2nnc(Nc3ccc(OC)cc3)s2)o1 | -1 | -2 | -1 | -2 | -30*
O=C(Oc1ccc(-c2ccccc2)cc1)N1CCOCC1 | 0 | 1 | 8 | -4 | -32*
CC1CC(C)CN(CCCSc2ccccc2)C1 (stereo unspecified) | 0 | 32* | 10 | -4 | -7
O=C(Nc1ccc(Cc2ccncc2)cc1)c1ccc(S(=O)(=O)N2CCCC2)cc1 | 1 | -2 | 23 | -7 | -39*
Cc1nn(C(C)C(=O)NC2CCC(C)CC2)c(=O)c2cc3sccc3n12 (stereo unspecified) | 1 | 2 | 2 | -3 | -7
COc1ccc(C)cc1Nc1c2c(nc3ccccc13)CCC2 | 1 | -5 | 6 | -10 | -55*!
CC(C)(C)SCCNC(=O)/C=C/c1ccc([N+](=O)[O-])cc1 | 2 | 24 | 13 | -5 | -36*
Cc1ccc(N(CC(C)C)S(=O)(=O)c2nnc(NC(=O)C(C)C)s2)cc1 | 0 | 7 | 10 | -1 | 11
NNC(=O)c1sccc1OCc1ccc(F)cc1 | 0 | -12 | 5 | -8 | 15
CC(=O)N1N=C(c2ccc(C)cc2)OC1c1ccc(Br)cc1 (stereo unspecified) | -1 | 8 | 4 | 4 | -30*
SMILES | TRHR ag | TRHR enhancer | D1 ag | D1 PAM | D1 antagonist
COc1ccc(Cn2c(CO)cnc2SCC(=O)Nc2cccc(NC(C)=O)c2)cc1 | 0 | 32* | 2 | 11 | -18
COc1cc(C(=O)NNC(=S)NC(=O)c2ccccc2C)cc(OC)c1OC | 6 | 4 | 47* | -8 | 19
OCCOCCN1CCN(C(c2ccccc2)c2ccc(Cl)cc2)CC1 (stereo unspecified) | 1 | 4 | 10 | -3 | 11
Fc1ccccc1COc1ccc(Br)cc1CNCC1CCCO1 (stereo unspecified) | 0 | -3 | 12 | -12 | -50*
Cc1n[nH]c(=S)n1/N=C/c1cccc(OCc2ccccc2)c1 | -1 | 10 | 2 | 11 | 23
COc1cc(C(=O)N/N=C(\c2ccccc2)c2ccccn2)cc(OC)c1OC | 0 | 4 | 0 | -8 | -10
CCOC(=O)CSc1nc2nc(C)cc(C)n2n1 | 0 | -1 | -2 | -3 | 6
Cc1ccc(C)c(Nc2nnc(-c3ccc(C)c(S(=O)(=O)N4CCN(C)CC4)c3)c3ccccc23)c1 | 0 | 0 | -3 | 1 | -31*
